{
  "source": "PubChem BioAssay (NCI)",
  "note": "This is part of a sample that, as a whole, favours compounds with a hit. Of some 83,000 tested, about 20% had one in any assay.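 In brief: 96-well plates, 48 h treatment, single concentration, percent growth endpoint.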 Unmarked numbers belong to inactive results. Calls of active or inactive are those of the source. The calls were made as follows: active = growth percent below 10; inactive = the rest.",
  "data": [
    {"test_system": "A549/ATCC NSCLC", "test": "NCI-60 one-dose screen, 48 h (100 = growth as untreated, 0 = no growth, -100 = all killed)", "conditions": "10 µM unless noted", "values": [
      {"smiles": "CC/C(=C(\\c1ccc(Cl)cc1)c1ccc(OCCN2CCCCC2)cc1)c1ccc(O)cc1", "growth": "32.5%"},
      {"smiles": "CCOC(=O)c1[nH]cc2c1CCc1sc(Nc3ccccn3)nc1-2", "growth": "70.2%"},
      {"smiles": "COc1cc(-c2ccc(-c3ccc(C(=N)N)cc3)s2)cc(OC)c1OC", "growth": "75.4%"},
      {"smiles": "CN(C)c1ccc([C@@H](C(=O)Nc2cccc([N+](=O)[O-])c2)N(C(=O)c2cc3ccccc3[nH]2)c2cccc([N+](=O)[O-])c2)cc1", "growth": "92.9%"},
      {"smiles": "Cc1cccc(NC(=O)N/C(N)=N/c2nc3ccccc3s2)c1", "growth": "45.9%"},
      {"smiles": "CN(C)c1ccc(/C=N\\NC(=O)c2ccc3nc(-c4ccc(Cl)cc4)[nH]c3c2)cc1", "growth": "17.8%"},
      {"smiles": "C=C1SC(=Nc2ccccc2Cl)N(C(=O)c2sc3ccccc3c2Cl)C1(C)C", "growth": "43.7%"},
      {"smiles": "CC[C@@H](C(=O)[C@@H](C)[C@@H](O)[C@H](C)[C@@H]1O[C@@H]([C@@H](CC)C(=O)ONC(=O)c2ccccc2O)CC[C@@H]1C)C1O[C@]2(C=CC(=O)[C@]3(CC[C@@](C)([C@H]4CC[C@](O)(CC)[C@H](C)O4)O3)O2)[C@H](C)C[C@@H]1C", "note": "(stereo partly drawn)", "growth": "23.8%"},
      {"smiles": "Cc1ccc(NC(=O)c2cc3ccccc3cc2O)c(C)c1", "growth": "106%"},
      {"smiles": "CCN(CC)CCOc1ccc2c(-c3ccccc3)c(-c3ccc(OC)cc3)c(=O)oc2c1", "growth": "70.6%"},
      {"smiles": "CCOC(=O)C1=C(CC(O)c2ccc(OC)cc2OC)NC(=O)NC1c1ccccc1", "note": "(stereo not drawn)", "growth": "107%"},
      {"smiles": "COc1nc(/C=C\\Nc2ccc3c(c2)OCCOCCOCCOCCO3)nc(OC)n1", "growth": "99.2%"},
      {"smiles": "Cc1c(O)cc(-c2cnc(N/N=C/c3ccccc3)s2)c(O)c1C", "growth": "94.1%"},
      {"smiles": "CCCCO[C@@H]1C=C2[C@H]3CC(C)(C)C(=O)C[C@]3(C(=O)O[C@@H]3O[C@H](CO[C@@H]4O[C@H](CO)[C@@H](OC5OC(C)C(O)C(O)C5O)[C@H](O)[C@H]4O)[C@@H](O)[C@H](O)[C@H]3O)CC[C@@]2(C)[C@]2(C)CC[C@H]3C(C)(C)C(=O)CC[C@]3(C)[C@@H]12", "note": "(stereo partly drawn)", "growth": "84.8%"},
      {"smiles": "O=CN1N=C(c2cccc(Nc3ccnc4cc(Cl)ccc34)c2)CC1c1ccc(Cl)cc1", "note": "(stereo not drawn)", "growth": "34.3%"},
      {"smiles": "CCCCCCCCn1ccc2cc(NC(=O)CN3CCN(c4cc(C)nc(Cl)n4)CC3)ccc21", "growth": "87.4%"},
      {"smiles": "O=C1Nc2ccccc2/C1=N/N1C(=O)CN(CCCl)C1=O", "growth": "104%"},
      {"smiles": "CCOc1ccc(/C=C/C(=O)c2cccc(OCCCOc3cccc(C(=O)/C=C/c4ccc(OCC)cc4)c3)c2)cc1", "growth": "85.4%"},
      {"smiles": "C=C1C(=O)O[C@H]2[C@H]1CC/C(COC(=O)NCc1ccc(Cn3c(=O)sn(-c4ccc(I)cc4)c3=O)cc1)=C\\CC[C@@]1(C)O[C@@H]21", "growth": "94.9%"},
      {"smiles": "O=C1/C(=C/c2c[nH]c(=O)[nH]c2=O)SC(=S)N1Cc1ccccc1", "growth": "101%"},
      {"smiles": "Nc1nc(N(Cc2ccccc2)c2ccccc2)c2cn[nH]c2n1", "growth": "71.4%"},
      {"smiles": "CC(C)NS(=O)(=O)/N=C1\\NC(=O)NC1=C(Cl)Cl", "growth": "94%"},
      {"smiles": "COc1cc2c(cc1OCCCN1CCN(C(=S)SCCC(C#N)(c3ccccc3)c3ccccc3)CC1)N=C[C@@H]1CCCN1C2=O", "growth": "-3.55% (active)"},
      {"smiles": "O=c1cc(CP(=O)(O)O)c2cc(O)c(-c3ccccc3)cc2o1", "growth": "106%"},
      {"smiles": "O=S(=O)(Nc1ccc2ccccc2c1)c1ccc(-c2cnc(C3CC3)o2)cc1", "growth": "37.6%"},
      {"smiles": "N=C(N)c1ccc(OCCSCCOc2ccc(C(=N)N)cc2)cc1", "growth": "57.4%"},
      {"smiles": "Fc1ccc(/C=C/[C@@H]2C[C@@H](F)CCO2)cc1", "growth": "106%"},
      {"smiles": "COC(=O)[C@@]12CC=C(C)[C@]3(C[C@H](c4ccoc4)OC3=O)[C@H]1C=C[C@@H](O)[C@@]2(O)C(=O)OC", "growth": "84.9%"},
      {"smiles": "O=c1oc2c(cc1-c1ccccc1)c(=O)[nH]c1ccccc12", "growth": "97.7%"},
      {"smiles": "COc1ccc(C/C(C)=C(\\c2ccc(O)cc2)c2ccc(OCCN3CCCCC3)cc2)cc1", "growth": "79.2%"},
      {"smiles": "CNC(=O)c1cc(Oc2ccc3c(c2)sc2nc(-c4ccc(NC(=O)[C@@H](NC(=O)OC)C(C)C)cc4)cn23)ccn1", "growth": "80.8%"},
      {"smiles": "Nc1[nH]nc2nc(-c3ccccc3)n3c4ccccc4nc3c12", "growth": "101%"},
      {"smiles": "N#Cc1ccccc1-c1ccc(CN2C(=O)S/C(=C\\c3ccc(Br)cc3)C2=O)cc1", "growth": "97.3%"}
    ]}
  ]
}
